Measured values published in the supplement of paper PMC11732987, “Enantioselective OTUD7B fragment discovery through chemoproteomics screening and high-throughput optimisation” (Communications Chemistry, 2025).

How the values were obtained:
Assay in all cases: log2 ratio of Biotin-Ahx-Ub-VS probe labelling (fragment/DMSO); higher = less target engagement (more negative = stronger competition), active = hit call of the paper (q ≤ 0.05, log2 ratio ≤ -1)
Conditions in all cases: compound concentration: 200 uM; treatment time: 3 h
USP9X = USP9X (UniProt Q93008)
In short: (§1)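 HEK293T lysate (495 µg per sample, in Tris/CHAPS/IGEPAL buffer with protease inhibitors) was exposed in triplicate for 3 h to fragment at 200 µM or to vehicle, then to Biotin-Ahx-Ub-VS at 0.5 µM final for 1 h. Labelled DUBs were enriched on NeutrAvidin, digested with LysC and trypsin, and analysed by diaPASEF LC-MS/MS. Spectronaut label-free quantities were normalised to the global median, and values are average log2 ratios of fragment over vehicle from an unpaired t-test. Only proteins with ≥2 unique peptides were used.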

UniProt O00487 = target: UniProt O00487
In short: as §1

UniProt O00507 = target: UniProt O00507
In short: as §1

UniProt P51784 = target: UniProt P51784
In short: as §1

UniProt Q5T2D3 = target: T1, UniProt Q5T2D3
T1 sequence (whole entry): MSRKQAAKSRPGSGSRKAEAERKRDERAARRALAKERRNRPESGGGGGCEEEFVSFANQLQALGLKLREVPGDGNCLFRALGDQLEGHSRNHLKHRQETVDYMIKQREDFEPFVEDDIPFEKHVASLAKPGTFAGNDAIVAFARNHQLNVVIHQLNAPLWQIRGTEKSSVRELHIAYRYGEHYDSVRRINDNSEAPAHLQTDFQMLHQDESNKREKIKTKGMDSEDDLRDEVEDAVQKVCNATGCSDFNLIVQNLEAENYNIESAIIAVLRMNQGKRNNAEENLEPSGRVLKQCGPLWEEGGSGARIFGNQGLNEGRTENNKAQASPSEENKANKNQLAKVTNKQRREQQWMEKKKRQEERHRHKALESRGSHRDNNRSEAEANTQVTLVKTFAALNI
In short: as §1

UniProt Q8TE49 = target: T2, UniProt Q8TE49
T2 sequence (whole entry): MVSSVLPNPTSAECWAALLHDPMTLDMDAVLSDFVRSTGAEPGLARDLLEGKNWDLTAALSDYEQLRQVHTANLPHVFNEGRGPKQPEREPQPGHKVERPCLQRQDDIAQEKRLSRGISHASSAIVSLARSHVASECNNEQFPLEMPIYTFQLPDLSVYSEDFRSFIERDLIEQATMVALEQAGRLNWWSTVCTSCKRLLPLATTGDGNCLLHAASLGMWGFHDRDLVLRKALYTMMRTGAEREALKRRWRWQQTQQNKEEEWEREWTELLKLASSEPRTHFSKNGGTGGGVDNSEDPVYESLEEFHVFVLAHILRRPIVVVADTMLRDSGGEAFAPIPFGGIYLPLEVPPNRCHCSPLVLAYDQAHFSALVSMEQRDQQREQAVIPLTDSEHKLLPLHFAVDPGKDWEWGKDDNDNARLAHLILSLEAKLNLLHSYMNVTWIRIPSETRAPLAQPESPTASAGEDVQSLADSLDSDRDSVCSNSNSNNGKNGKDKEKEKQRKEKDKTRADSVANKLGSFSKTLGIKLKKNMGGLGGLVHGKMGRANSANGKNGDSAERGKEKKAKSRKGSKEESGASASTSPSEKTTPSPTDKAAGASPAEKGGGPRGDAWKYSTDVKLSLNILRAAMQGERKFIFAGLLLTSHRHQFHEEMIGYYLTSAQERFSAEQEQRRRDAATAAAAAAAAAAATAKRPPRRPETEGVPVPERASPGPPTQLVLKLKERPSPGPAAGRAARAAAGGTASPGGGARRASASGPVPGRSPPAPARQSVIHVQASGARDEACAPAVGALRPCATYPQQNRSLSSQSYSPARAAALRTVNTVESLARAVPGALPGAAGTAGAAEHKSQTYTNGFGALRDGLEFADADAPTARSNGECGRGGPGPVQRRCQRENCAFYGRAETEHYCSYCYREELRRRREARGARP
In short: as §1

UniProt Q9P2H5 = target: T3, UniProt Q9P2H5
T3 sequence (whole entry): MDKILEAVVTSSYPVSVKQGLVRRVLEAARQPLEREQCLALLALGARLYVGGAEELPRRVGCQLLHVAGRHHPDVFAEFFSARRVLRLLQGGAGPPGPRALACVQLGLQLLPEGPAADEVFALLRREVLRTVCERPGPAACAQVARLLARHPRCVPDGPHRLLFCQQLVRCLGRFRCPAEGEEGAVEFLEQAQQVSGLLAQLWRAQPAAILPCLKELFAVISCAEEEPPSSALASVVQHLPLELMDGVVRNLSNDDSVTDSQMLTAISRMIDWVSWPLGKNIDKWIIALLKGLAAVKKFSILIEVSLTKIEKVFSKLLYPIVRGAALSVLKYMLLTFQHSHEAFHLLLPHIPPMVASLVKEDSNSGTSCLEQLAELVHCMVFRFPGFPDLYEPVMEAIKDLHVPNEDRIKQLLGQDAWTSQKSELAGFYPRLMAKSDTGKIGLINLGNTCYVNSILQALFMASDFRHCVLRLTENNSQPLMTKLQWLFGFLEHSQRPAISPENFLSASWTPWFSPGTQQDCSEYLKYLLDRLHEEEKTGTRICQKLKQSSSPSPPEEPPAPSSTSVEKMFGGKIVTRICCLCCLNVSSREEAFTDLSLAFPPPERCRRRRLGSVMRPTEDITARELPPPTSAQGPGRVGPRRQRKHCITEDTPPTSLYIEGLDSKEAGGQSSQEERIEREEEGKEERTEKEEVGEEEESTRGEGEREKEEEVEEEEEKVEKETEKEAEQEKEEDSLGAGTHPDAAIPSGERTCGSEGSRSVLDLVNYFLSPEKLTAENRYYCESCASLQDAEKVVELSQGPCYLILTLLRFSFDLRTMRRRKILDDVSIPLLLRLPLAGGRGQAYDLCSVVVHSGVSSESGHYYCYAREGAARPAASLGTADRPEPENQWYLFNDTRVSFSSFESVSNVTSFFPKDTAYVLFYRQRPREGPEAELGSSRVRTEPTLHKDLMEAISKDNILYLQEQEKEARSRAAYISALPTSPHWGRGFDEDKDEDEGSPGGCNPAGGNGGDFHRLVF
In short: as §1

UniProt Q9UGI0 = target: T4, UniProt Q9UGI0
T4 sequence (whole entry): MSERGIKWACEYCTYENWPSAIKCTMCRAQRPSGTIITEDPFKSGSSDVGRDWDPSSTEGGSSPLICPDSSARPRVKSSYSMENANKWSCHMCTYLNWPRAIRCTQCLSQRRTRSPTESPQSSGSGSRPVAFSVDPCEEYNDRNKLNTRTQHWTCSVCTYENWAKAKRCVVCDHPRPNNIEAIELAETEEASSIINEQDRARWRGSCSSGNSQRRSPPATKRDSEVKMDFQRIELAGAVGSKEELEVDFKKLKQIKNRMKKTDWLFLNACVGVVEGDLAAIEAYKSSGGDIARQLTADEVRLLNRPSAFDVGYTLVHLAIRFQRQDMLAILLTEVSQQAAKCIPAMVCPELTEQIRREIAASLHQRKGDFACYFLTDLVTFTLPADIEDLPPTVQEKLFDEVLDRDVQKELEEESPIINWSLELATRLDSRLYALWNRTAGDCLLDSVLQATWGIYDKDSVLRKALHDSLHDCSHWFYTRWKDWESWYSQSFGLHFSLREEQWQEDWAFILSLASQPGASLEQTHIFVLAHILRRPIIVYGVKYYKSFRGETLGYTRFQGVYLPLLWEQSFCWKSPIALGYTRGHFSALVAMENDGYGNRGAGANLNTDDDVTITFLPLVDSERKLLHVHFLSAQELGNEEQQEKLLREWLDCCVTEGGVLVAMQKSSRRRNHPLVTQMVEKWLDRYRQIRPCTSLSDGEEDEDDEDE
In short: as §1

YOD1 = target: T5, YOD1 (UniProt Q5VVQ6)
T5 sequence (whole entry): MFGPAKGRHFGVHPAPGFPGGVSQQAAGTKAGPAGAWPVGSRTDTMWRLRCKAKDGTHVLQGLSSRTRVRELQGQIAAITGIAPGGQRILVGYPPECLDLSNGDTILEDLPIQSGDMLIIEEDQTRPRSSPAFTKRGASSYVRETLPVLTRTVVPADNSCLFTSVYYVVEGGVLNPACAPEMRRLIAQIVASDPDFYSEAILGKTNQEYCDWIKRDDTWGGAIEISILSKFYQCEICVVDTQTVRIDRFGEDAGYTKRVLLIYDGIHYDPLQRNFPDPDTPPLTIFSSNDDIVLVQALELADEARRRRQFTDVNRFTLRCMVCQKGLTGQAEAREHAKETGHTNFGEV
In short: as §1

Measured: log2 ratio of Biotin-Ahx-Ub-VS probe labelling

Sequence of UniProt O00487 (O00487 whole entry): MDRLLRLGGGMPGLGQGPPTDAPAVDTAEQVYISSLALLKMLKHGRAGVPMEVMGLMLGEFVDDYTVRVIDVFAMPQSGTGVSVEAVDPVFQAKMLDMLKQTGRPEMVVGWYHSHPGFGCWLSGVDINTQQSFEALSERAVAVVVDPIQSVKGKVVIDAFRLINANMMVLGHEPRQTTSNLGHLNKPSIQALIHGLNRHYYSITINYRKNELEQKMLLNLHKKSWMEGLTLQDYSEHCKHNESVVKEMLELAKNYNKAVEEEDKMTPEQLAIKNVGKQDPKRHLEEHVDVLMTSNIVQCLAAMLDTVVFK
Sequence of UniProt P51784 (P51784 whole entry): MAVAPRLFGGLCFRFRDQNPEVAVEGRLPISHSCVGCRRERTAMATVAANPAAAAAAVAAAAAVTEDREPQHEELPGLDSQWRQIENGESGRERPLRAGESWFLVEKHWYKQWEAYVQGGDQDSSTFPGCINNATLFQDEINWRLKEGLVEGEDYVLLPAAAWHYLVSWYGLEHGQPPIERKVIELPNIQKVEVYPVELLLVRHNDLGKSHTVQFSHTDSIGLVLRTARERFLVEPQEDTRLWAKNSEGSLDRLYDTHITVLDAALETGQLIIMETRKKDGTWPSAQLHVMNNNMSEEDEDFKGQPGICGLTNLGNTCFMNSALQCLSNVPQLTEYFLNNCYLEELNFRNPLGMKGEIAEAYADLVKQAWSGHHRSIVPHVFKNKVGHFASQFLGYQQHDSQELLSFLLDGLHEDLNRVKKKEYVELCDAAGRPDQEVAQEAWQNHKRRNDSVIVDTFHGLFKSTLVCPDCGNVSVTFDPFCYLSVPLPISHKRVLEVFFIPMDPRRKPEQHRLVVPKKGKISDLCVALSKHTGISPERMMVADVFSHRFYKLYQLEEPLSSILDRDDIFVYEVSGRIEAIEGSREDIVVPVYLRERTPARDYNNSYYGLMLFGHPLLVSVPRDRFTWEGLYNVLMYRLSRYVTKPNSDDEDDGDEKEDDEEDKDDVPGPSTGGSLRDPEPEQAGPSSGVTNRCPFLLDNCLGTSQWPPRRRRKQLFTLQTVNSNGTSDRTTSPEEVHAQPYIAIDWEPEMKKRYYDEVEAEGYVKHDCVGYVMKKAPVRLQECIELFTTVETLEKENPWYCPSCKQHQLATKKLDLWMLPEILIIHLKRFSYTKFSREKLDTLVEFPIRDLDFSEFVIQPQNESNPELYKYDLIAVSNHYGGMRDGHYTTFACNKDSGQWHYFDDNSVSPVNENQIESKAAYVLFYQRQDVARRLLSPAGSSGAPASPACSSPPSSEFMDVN
Sequence of UniProt O00507 (O00507 whole entry): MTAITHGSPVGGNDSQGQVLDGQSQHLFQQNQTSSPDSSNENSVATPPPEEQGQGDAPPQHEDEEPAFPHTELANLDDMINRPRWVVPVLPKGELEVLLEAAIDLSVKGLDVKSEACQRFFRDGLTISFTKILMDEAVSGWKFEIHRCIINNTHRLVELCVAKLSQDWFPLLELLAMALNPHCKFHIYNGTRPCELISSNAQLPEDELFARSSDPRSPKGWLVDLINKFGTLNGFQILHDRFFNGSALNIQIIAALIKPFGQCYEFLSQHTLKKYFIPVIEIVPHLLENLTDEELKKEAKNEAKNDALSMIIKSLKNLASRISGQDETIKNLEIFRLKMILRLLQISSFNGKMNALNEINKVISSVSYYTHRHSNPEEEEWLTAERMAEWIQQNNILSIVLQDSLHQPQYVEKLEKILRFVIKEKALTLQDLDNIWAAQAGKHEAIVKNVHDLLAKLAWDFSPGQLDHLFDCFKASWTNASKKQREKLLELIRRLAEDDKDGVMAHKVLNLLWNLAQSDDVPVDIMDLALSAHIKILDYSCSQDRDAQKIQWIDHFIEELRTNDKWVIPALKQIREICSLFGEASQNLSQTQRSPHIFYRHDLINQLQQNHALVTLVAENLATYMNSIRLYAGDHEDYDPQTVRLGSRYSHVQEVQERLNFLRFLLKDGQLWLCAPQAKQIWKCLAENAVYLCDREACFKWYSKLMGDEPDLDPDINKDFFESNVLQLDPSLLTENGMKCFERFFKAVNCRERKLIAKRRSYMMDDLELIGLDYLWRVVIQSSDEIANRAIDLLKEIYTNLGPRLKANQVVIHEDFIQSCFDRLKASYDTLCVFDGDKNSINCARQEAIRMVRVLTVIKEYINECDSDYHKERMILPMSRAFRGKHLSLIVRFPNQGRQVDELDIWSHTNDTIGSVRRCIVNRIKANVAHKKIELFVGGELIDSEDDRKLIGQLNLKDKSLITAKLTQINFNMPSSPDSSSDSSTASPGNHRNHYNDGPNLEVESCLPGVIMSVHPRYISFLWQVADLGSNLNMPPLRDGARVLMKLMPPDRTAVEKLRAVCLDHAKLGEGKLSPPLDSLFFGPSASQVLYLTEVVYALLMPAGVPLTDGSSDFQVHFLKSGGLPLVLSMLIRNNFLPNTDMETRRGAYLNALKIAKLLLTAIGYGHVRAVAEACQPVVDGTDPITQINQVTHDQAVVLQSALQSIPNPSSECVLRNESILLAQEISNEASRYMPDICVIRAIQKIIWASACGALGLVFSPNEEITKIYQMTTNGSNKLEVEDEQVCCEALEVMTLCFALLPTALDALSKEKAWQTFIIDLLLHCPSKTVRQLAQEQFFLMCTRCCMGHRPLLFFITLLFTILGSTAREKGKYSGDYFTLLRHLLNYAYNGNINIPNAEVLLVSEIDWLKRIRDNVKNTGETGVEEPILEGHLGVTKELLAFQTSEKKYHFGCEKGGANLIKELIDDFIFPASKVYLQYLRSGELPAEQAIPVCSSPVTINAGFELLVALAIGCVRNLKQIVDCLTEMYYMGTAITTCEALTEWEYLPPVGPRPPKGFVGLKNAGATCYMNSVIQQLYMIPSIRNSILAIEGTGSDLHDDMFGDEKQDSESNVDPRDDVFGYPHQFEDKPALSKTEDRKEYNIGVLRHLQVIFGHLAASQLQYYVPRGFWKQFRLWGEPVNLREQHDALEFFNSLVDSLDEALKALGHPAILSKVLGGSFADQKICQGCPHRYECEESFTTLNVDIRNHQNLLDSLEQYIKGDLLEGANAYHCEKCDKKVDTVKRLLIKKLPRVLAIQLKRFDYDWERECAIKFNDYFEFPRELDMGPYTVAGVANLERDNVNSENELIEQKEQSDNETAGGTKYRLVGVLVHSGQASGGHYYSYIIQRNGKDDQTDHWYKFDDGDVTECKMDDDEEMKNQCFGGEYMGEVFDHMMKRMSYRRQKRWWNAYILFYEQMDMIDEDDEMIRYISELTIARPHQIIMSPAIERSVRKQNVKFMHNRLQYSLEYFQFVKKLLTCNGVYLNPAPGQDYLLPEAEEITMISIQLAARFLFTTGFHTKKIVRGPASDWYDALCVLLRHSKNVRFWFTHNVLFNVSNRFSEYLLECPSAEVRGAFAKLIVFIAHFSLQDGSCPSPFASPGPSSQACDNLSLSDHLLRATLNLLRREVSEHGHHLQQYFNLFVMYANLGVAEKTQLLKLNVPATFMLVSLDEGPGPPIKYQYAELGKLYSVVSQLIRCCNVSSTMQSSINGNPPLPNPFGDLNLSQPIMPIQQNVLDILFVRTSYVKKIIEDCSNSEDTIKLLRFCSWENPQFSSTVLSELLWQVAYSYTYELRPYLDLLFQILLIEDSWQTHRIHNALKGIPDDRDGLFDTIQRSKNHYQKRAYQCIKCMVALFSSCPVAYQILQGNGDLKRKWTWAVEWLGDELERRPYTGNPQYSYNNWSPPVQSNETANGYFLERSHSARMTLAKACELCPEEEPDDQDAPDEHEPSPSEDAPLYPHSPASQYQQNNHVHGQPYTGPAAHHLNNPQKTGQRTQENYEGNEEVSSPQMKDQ

Cc1nc(CN2CCN(C(=O)CCl)CC2)cs1
inactive: USP9X -0.168 | UniProt O00487 -0.171 | UniProt O00507 -0.246 | UniProt P51784 -0.106 | UniProt Q5T2D3 -0.213 | UniProt Q8TE49 -0.382 | UniProt Q9P2H5 -0.401 | UniProt Q9UGI0 -0.214 | YOD1 -0.111
